# Measurements: the supplement of paper PMC8728848
# The full list was thinned out, with the strongest signals kept by preference.
# Key:
# Assay in all cases: glycan array binding signal (z-score within array); higher = stronger binding
# Details in all cases: glycan notation: IUPAC condensed, linker removed; mutation: H262T
# [1] = biological target: Fuc(a1-2)Gal(b1-3)GalNAc(a1-3)[Fuc(a1-2)]Gal(b1-4)Glc
# Outline: (§1)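 From the Consortium for Functional Glycomics database, 3228 arrays were curated, keeping only those whose protein sequence was available. Binding is given as a within-array Z-score averaged across arrays sharing a protein sequence and across linkers. Negative Z-scores can be read as non-binding.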
# [2] = biological target: Fuc(a1-2)Gal(b1-3)GlcNAc(b1-3)[Gal(b1-4)GlcNAc(b1-6)]Gal(b1-4)Glc
# Outline: as §1
# Fuc(a1-2)Gal(b1-4)GlcNAc = biological target: Fuc(a1-2)Gal(b1-4)GlcNAc
# Outline: as §1
# [3] = biological target: Fuc(a1-2)Gal(b1-4)GlcNAc(b1-6)GalNAc
# Outline: as §1
# [4] = biological target: Fuc(a1-2)Gal6S(b1-3)GlcNAc6S
# Outline: as §1
# Fuc(a1-2)[Gal(a1-3)]Gal = biological target: Fuc(a1-2)[Gal(a1-3)]Gal
# Outline: as §1
# [5] = biological target: Fuc(a1-2)[Gal(a1-3)]Gal(b1-4)GlcNAc(b1-2)Man(a1-3)[Fuc(a1-2)[Gal(a1-3)]Gal(b1-4)GlcNAc(b1-2)Man(a1-6)]Man(b1-4)GlcNAc(b1-4)GlcNAc
# Outline: as §1
# [6] = biological target: Fuc(a1-2)[Gal(a1-3)]Gal(b1-4)[Fuc(a1-3)]Glc
# Outline: as §1
# [7] = biological target: Fuc(a1-2)[GalNAc(a1-3)]Gal(b1-3)GlcNAc(b1-6)GalNAc
# Outline: as §1
# [8] = biological target: Fuc(a1-2)[GalNAc(a1-3)]Gal(b1-4)GlcNAc(b1-2)Man
# Outline: as §1
# [9] = biological target: Fuc(a1-2)[GalNAc(a1-3)]Gal(b1-4)GlcNAc(b1-6)GalNAc
# Outline: as §1
# [10] = biological target: Fuc(a1-2)[GalNAc(a1-4)]Gal(b1-4)GlcNAc
# Outline: as §1
# [11] = biological target: Fuc(a1-2)[GalNAc(b1-3)]Gal
# Outline: as §1
# Fuc(a1-4)GlcNAc = biological target: Fuc(a1-4)GlcNAc
# Outline: as §1
# Gal(a1-3)Gal = biological target: Gal(a1-3)Gal
# Outline: as §1
# [12] = biological target: Gal(a1-3)Gal(b1-3)GlcNAc(b1-6)GalNAc
# Outline: as §1
# [13] = biological target: Gal(a1-3)Gal(b1-4)GlcNAc(b1-2)Man
# Outline: as §1
# [14] = biological target: Gal(a1-3)Gal(b1-4)GlcNAc(b1-6)GalNAc
# Outline: as §1
# [15] = biological target: Gal(a1-4)Gal(b1-4)GlcNAc(b1-2)Man(a1-3)[Gal(a1-4)Gal(b1-4)GlcNAc(b1-2)Man(a1-6)]Man(b1-4)GlcNAc(b1-4)GlcNAc
# Outline: as §1
# [16] = biological target: Gal(b1-3)GlcNAc(b1-6)GalNAc
# Outline: as §1
# [17] = biological target: Gal(b1-3)[Fuc(a1-4)]GlcNAc(b1-2)Man
# Outline: as §1
# Gal(b1-4)Glc6S = biological target: Gal(b1-4)Glc6S
# Outline: as §1
# [18] = biological target: Gal(b1-4)GlcNAc(a1-6)Gal(b1-4)GlcNAc
# Outline: as §1
# [19] = biological target: Gal(b1-4)GlcNAc(b1-2)[Gal(b1-4)GlcNAc(b1-4)]Man(a1-3)[GlcNAc(b1-4)][Gal(b1-4)GlcNAc(b1-2)[Gal(b1-4)GlcNAc(b1-6)]Man(a1-6)]Man(b1-4)GlcNAc(b1-4)GlcNAc
# Outline: as §1
# [20] = biological target: Gal(b1-4)GlcNAc(b1-3)Gal(b1-4)GlcNAc(b1-3)Gal(b1-4)GlcNAc(b1-2)Man(a1-3)[Gal(b1-4)GlcNAc(b1-3)Gal(b1-4)GlcNAc(b1-3)Gal(b1-4)GlcNAc(b1-2)Man(a1-6)]Man(b1-4)GlcNAc(b1-4)GlcNAc
# Outline: as §1
# [21] = biological target: Gal(b1-4)GlcNAc(b1-3)Gal(b1-4)GlcNAc(b1-3)GalNAc
# Outline: as §1
# [22] = biological target: Gal(b1-4)GlcNAc(b1-6)Gal(b1-4)GlcNAc
# Outline: as §1
# [23] = biological target: Gal(b1-4)GlcNAc(b1-6)GalNAc
# Outline: as §1
# [24] = biological target: Gal(b1-4)GlcNAc(b1-6)[Gal(b1-4)GlcNAc(b1-3)]GalNAc
# Outline: as §1
binder,measurement,setting,value
MGL6A (Homo sapiens) (protein) MTRTYENFQYLENKVKVQGFKNGPLPLQSLLQRLCSGPCHLLLSLGLGLLLLVIICVVGFQNSKFQRDLVTLRTDFSNFTSNTVAEIQALTSQGSSLEETIASLKAEVEGFKQERQAVHSEMLLRVQQLVQDLKKLTCQVATLNNNGEEASTEGTCCPVNWVEHQDSCYWFSHSGMSWAEAEKYCQLKNAHLVVINSREEQNFVQKYLGSAYTWMGLSDPEGAWKWVDGTDYATGFQNWKPGQPDDWQGHGLGGGEDCAHFTPDGRWNDDVCQRPYHWVCEAGLGQTSQESH,glycan array binding signal (z-score),[1],-0.173
same,glycan array binding signal (z-score),[2],-0.175
same,glycan array binding signal (z-score),Fuc(a1-2)Gal(b1-4)GlcNAc,-0.174
same,glycan array binding signal (z-score),[3],7.25
same,glycan array binding signal (z-score),[4],-0.154
same,glycan array binding signal (z-score),Fuc(a1-2)[Gal(a1-3)]Gal,-0.171
same,glycan array binding signal (z-score),[5],-0.165
same,glycan array binding signal (z-score),[6],-0.177
same,glycan array binding signal (z-score),[7],5.97
same,glycan array binding signal (z-score),[8],-0.176
same,glycan array binding signal (z-score),[9],5.98
same,glycan array binding signal (z-score),[10],4.51
same,glycan array binding signal (z-score),[11],5.17
same,glycan array binding signal (z-score),Fuc(a1-4)GlcNAc,-0.173
same,glycan array binding signal (z-score),Gal(a1-3)Gal,-0.171
same,glycan array binding signal (z-score),[12],7.68
same,glycan array binding signal (z-score),[13],-0.18
same,glycan array binding signal (z-score),[14],7.07
same,glycan array binding signal (z-score),[15],-0.168
same,glycan array binding signal (z-score),[16],6.2
same,glycan array binding signal (z-score),[17],-0.169
same,glycan array binding signal (z-score),Gal(b1-4)Glc6S,-0.172
same,glycan array binding signal (z-score),[18],-0.172
same,glycan array binding signal (z-score),[19],-0.197
same,glycan array binding signal (z-score),[20],-0.169
same,glycan array binding signal (z-score),[21],-0.172
same,glycan array binding signal (z-score),[22],-0.172
same,glycan array binding signal (z-score),[23],3.65
same,glycan array binding signal (z-score),[24],-0.172
